Data as given in the supplement of paper PMC11624193, “Coupling cellular drug-target engagement to downstream pharmacology with CeTEAM” (Nature Communications, 2024).
Structures can show the parent of a compound that is named as a salt.

What follows are molecules tested against PARP1 L713F-nLuc biosensor (HCT116) (UniProt P09874) (assay: PARP1 L713F-nLuc/akaLuc ratio relative to DMSO control (biosensor stabilization) (fold change); higher = more PARP1 biosensor stabilization (target engagement / stabilizer), active = hit call of the paper). Details: stock concentration (mM; final µM = stock mM x 1): 10; 24 h;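 active = log2 fold change beyond 2 SD from the library mean after excluding viability outliers; inactive = within 2 SD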.
PARP1 L713F-nLuc biosensor (HCT116), sequence (P09874 whole entry L713F, looked up): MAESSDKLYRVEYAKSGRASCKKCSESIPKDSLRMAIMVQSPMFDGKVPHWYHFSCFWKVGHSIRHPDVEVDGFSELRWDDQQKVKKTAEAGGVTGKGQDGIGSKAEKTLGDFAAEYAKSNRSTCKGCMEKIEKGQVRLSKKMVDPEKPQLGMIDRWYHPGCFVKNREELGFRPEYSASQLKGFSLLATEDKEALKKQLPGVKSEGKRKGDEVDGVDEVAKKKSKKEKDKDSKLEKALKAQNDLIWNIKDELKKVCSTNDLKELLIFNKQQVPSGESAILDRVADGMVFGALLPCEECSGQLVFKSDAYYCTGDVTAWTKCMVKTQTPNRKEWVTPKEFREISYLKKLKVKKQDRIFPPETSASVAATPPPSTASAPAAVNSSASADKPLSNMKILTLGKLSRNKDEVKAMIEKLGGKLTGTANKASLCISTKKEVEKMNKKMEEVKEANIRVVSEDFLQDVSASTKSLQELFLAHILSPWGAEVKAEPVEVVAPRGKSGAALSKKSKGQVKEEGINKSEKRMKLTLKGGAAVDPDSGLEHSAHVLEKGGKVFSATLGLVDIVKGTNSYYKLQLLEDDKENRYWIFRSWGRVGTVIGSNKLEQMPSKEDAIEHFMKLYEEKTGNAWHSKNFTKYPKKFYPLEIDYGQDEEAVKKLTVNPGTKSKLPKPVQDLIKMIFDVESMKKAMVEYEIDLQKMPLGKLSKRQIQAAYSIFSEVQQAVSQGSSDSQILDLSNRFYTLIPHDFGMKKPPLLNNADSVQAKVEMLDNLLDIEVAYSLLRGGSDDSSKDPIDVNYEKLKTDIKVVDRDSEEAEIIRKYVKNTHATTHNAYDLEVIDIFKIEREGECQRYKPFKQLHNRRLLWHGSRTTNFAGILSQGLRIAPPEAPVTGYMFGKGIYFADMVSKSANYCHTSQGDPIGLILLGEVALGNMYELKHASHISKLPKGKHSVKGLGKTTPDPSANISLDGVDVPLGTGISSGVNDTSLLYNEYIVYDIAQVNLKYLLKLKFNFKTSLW
For `NC(=O)c1cnc2[nH]ccc2c1N[C@@H]1[C@@H]2CC3C[C@H]1C[C@@](O)(C3)C2`, the “PARP1 L713F-nLuc/akaLuc ratio” value was 0.774 (inactive). In the case of `O=C1/C(=C/c2ccc(O)c(Br)c2)CN(Cc2ccccc2)C/C1=C\c1ccc(O)c(Br)c1`, the “PARP1 L713F-nLuc/akaLuc ratio” value is reported as 0.985 (inactive). `CCOC(=O)c1ccnc(CNCC(=O)N(CC)CCN(C)C)c1` was tested, and the “PARP1 L713F-nLuc/akaLuc ratio” value was 2.92 (active). With `CCN(CC)Cc1cc(Nc2ccnc3cc(Cl)ccc23)ccc1O` [Amodiaquine (dihydrochloride dihydrate)] the “PARP1 L713F-nLuc/akaLuc ratio” value was 0.819 (inactive). `O=c1cc(-c2ccc(O[C@@H]3O[C@H](CO)[C@@H](O)[C@H](O)[C@H]3O)cc2)oc2cc(O)c([C@@H]3O[C@H](CO)[C@@H](O)[C@H](O)[C@H]3O[C@@H]3OC[C@H](O)[C@H](O)[C@H]3O)c(O)c12` [Vaccarin] was tested, and the “PARP1 L713F-nLuc/akaLuc ratio” value was 0.723 (inactive). In the case of `CS(=O)(=O)c1ccc(C(=O)Nc2ccc(Cl)c(-c3ccccn3)c2)c(Cl)c1` [Vismodegib (GDC-0449)], the “PARP1 L713F-nLuc/akaLuc ratio” value is reported as 1.11 (inactive). In the case of `CCCCCCCCCCCCC/C=C/[C@@H](O)[C@H](CO)NC(=O)CCCCCCC` [C8-Ceramide], the “PARP1 L713F-nLuc/akaLuc ratio” value is reported as 0.658 (inactive). With `CC(CC(=O)C[C@@H](C)[C@H]1CC(=O)[C@@]2(C)C3=C(C(=O)C[C@]12C)[C@@]1(C)CCC(=O)C(C)(C)[C@@H]1C[C@@H]3O)C(=O)O` (stereo not given in full) [Ganoderic acid D] the “PARP1 L713F-nLuc/akaLuc ratio” value was 0.929 (inactive). `CNc1nc(-c2ccc3c(N)n[nH]c3c2)cc(N2C[C@@H](C(=O)NC3CCCCC3)CC[C@H]2C)n1` was tested, and the “PARP1 L713F-nLuc/akaLuc ratio” value was 0.434 (inactive). For `C=CC(=O)Nc1cccc(Oc2nc(Nc3ccc(N4CCN(C)CC4)cc3)nc3ccsc23)c1`, the “PARP1 L713F-nLuc/akaLuc ratio” value was 1.03 (inactive).
